Screens from PubChem BioAssay.
Hits are enriched below; roughly 2.9% of the tested compounds scored in any of these assays.
ALOX12 inh: Primary qHTS assay for inhibitors of human arachidonate 12S-lipoxygenase (ALOX12): Round 2. Polyunsaturated fatty acid lipoxygenase ALOX12 (Homo sapiens), P18054. purified 12hLO, xylenol orange hydroperoxide absorbance. Potency, µM (titrated, usually from 108 µM), without a hit: at the highest dose activity change, negative = inhibition, usual class: inhibitors. 580,000 tested, 1.1% active; further: potency means the concentration at half of the fitted maximal effect; on the % scale 0 is the no-effect control and ±100 the full control effect
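Purified human 12hLO (150 nM final) in 25 mM Hepes, 0.01% Triton X-100, pH 7.0 was preincubated 15 min at room temperature with compound. Then 40 uM arachidonic acid was added, 30 min. Hydroperoxide was read by Fe-XO absorbance ratio 573/405 nm.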
Pol beta inh: qHTS Assay for Inhibitors of DNA Polymerase Beta; P06746; Potency, µM (series often up to 114 µM), inactives show top-dose activity change, negative = inhibition, actives largely listed as inhibitors; Pol beta primer extension/strand displacement, fluorescence kinetic; 340,000 tested, 1.3% active; AID 485314, 2010; further: potency means the concentration at half of the fitted maximal effect; on the % scale 0 is the no-effect control and ±100 the full control effect
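Values derive from four-parameter Hill fits of normalized kinetic data: reads at 0 and 10 min following addition of 50 nM substrate to 10 nM Pol beta preincubated 15 min with compound.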
Pol kappa inh-1: qHTS for Inhibitors of Polymerase Kappa; AID 588579, 2011; 400,000 tested, 0.53% active; purified Pol kappa, fluorescent DNA synthesis assay, 10 min; Potency, µM (titrated, usually from 107 µM), for the others: top-dose activity, negative = inhibition, most hits filed as inhibitors; DNA polymerase kappa (Homo sapiens), Q9UBT6; further: potency means the concentration at half of the fitted maximal effect; on the % scale 0 is the no-effect control and ±100 the full control effect
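Kinetic fluorescence screen: compound preincubated 15 min RT with 10 nM enzyme; 50 nM substrate (final) initiates; reads at 0/10 min.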
PI5P4Ka inh: qHTS for Inhibitors of phosphatidylinositol 5-phosphate 4-kinase (PI5P4K). Phosphatidylinositol 5-phosphate 4-kinase type-2 alpha (Homo sapiens), P48426. PI5P4Kalpha enzyme, ADP-Glo luminescence, 60 min; stronger effect = lower value. max response, %. 330,000 tested, 1.2% active; active means max response of -50% or lower; inconclusive means between -30% and -50%; inactive means -30% or higher; further: value at the top dose of about 77 µM; on the % scale 0 is the no-effect control and ±100 the full control effect
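Human PI5P4Kalpha with substrate in 0.038 M HEPES pH 7.4, 0.28 mM EGTA, 0.1% CHAPS, 5% DMSO; reaction started with 5 microM ATP (final), 60 min at room temperature. ADP formed read by ADP-Glo luminescence.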
Pol eta inh-1: qHTS for Inhibitors of Polymerase Eta; AID 588591, 2011; recombinant Pol eta, fluorescent DNA replication assay; Potency, µM (doses to about 114 µM), inactives show at the highest dose activity change, negative = inhibition, usual class: inhibitors; 390,000 tested, 1.2% active; further: potency means the concentration at half of the fitted maximal effect; on the % scale 0 is the no-effect control and ±100 the full control effect
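Pol eta (10 nM) was preincubated with compounds for 15 min at room temperature, after which fluorescent replication substrate (50 nM final) was added to start the reaction. Fluorescence was read kinetically at 0 and 10 min.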
Pol iota inh: qHTS for Inhibitors of Polymerase Iota | DNA polymerase iota (Homo sapiens), Q9UNA4 | Pol iota fluorescent replication assay, 10 min | Potency, µM (doses to about 115 µM), for the others: at the top dose activity, negative = inhibition, hits mostly inhibitors | 390,000 tested, 1% active | AID 588590, 2011; further: potency means the concentration at half of the fitted maximal effect
Target sequence (Q9UNA4 whole entry, looked up): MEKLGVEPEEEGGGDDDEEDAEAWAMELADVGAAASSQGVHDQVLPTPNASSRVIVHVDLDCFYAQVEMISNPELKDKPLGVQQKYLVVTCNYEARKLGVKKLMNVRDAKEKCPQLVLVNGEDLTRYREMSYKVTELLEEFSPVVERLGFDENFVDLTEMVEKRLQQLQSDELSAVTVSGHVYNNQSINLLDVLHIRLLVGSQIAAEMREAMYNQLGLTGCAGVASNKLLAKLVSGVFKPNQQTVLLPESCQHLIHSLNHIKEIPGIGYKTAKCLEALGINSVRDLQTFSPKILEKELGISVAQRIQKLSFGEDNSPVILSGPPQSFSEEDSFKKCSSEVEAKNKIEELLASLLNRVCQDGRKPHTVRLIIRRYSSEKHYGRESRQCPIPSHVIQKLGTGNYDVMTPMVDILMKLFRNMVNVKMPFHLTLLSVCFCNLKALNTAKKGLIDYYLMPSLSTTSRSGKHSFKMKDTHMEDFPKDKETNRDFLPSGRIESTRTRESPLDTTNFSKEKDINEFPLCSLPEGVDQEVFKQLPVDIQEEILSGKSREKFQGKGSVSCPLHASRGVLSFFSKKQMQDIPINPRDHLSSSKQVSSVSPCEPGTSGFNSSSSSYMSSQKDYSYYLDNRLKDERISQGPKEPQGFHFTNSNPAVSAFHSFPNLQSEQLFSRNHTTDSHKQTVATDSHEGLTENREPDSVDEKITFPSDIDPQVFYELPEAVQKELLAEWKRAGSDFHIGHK
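Fluorescent replication assay read twice, at 0 min and 10 min after adding 50 nM (final) substrate. Enzyme (10 nM) and compounds were first incubated 15 min at room temperature; enzyme-free buffer wells were negative controls.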
PGK validate: qHTS for inhibitors of Phosphogylcerate Kinase: Hit Validation Screen; shares compounds with Pol kappa inh-1; TbPGK coupled GAPDH assay, Kinase-Glo luminescence; Potency, µM (series often up to 57.5 µM), for inactives: at the highest dose activity change, negative = inhibition, most hits filed as inhibitors; 500 tested, 79% active; further: potency means the concentration at half of the fitted maximal effect; on the % scale 0 is the no-effect control and ±100 the full control effect; nearly all actives have a fitted effect of over 65% in size
Pol iota confirm: qHTS for Inhibitors of Polymerase Iota: Confirmatory Assay for Cherry-picked Compounds. Potency, µM, hits mostly inhibitors. Pol iota primer extension, TAMRA/BHQ fluorescence. 1,500 tested, 77% active. shares compounds with Pol kappa inh-1; further: potency means the concentration at half of the fitted maximal effect
Pol kappa inh-2: qHTS for Inhibitors of Polymerase Kappa: Confirmatory Assay for Cherry-picked Compounds; shares compounds with Pol eta inh-1; purified Pol-kappa, fluorescent strand-displacement substrate; Potency, µM, usual class: inhibitors; 920 tested, 76% active; further: potency means the concentration at half of the fitted maximal effect
Pol eta inh-2: qHTS for Inhibitors of Polymerase Eta: Confirmatory Assay for Cherry-picked Compounds; Pol eta primer extension, TAMRA/BHQ fluorescence, 10 min; AID 720502, 2013; 2,600 tested, 64% active; Potency, µM, actives largely listed as inhibitors; shares compounds with Pol eta inh-1; further: potency means the concentration at half of the fitted maximal effect
* hit, by the source's call; ? = inconclusive; · = no result given; ! = a repeat was not active; [ ] = dose if it differs, or a comment. Unless noted, the call rests on the fitted dose curve; in most records, active means well fitted curve in the direction sought with a large enough effect; inconclusive means small, poorly fitted or top-dose-only effect, or another doubt; inactive means no such curve, though single readings can be large; an effect the other way counts as inactive or inconclusive.

SMILES	ALOX12 inh	Pol beta inh	Pol kappa inh-1	PI5P4Ka inh	Pol eta inh-1	Pol iota inh	Pol iota confirm	Pol eta inh-2	others
O=C(O)c1cccc(-c2ccc(/C=N/NC(=O)c3cccnc3)o2)c1	-2.6%	25.1µM*	-41.9%	-25.8	10µM*	?	?	30.1*
O=C(C=Cc1ccco1)c1cc(Cl)ccc1O	?	·	-11.4%	9.6	?	-18.3%	·	·
COCCN1C(=O)C(=O)/C(=C(/O)c2cccc(OC)c2)C1c1ccco1 (centres undefined)	0.0%	31.6µM*	?	-11.1	10µM*	?	?	60.1*
Cc1ccccc1NC(=O)CN1C(=O)S/C(=C\c2ccc(-c3cc(C(=O)O)ccc3C)o2)C1=O	?	31.6µM*	?	-79.1*	?	8.91µM*	26.7*	26.9*	Pol kappa inh-2=8.44*
COc1ccc(/C=N/NC(=O)c2[nH]c3ccc(Br)cc3c2-c2ccccc2)cc1	-7.9%	-1.0%	-14.1%	18.0	-17.7%	46.1%	·	·
Cc1ccc(/C=N/NC(=O)C(O)c2ccccc2)o1 (centres undefined)	14.7%	6.5%	-10.3%	0.8	-17.5%	10.8%	·	·
CC1=C[C@@H](CNC(=O)CN(C)C)[C@H](C(C)C)C[C@H]1Cc1nnc(-c2ccccc2F)o1	18.4%[176 µM]	·	·	·	·	·	·	·
Cc1ccccc1NC(=O)N1CCc2c(sc3c2CCCC3)C1c1ccccc1 (centres undefined)	2.0%	3.4%	-8.1%[60.1 µM]	·	-8.4%	-1.8%	·	·
CCOc1ccccc1CNC(=O)C1CCN(C2=NS(=O)(=O)C(c3ccc(C)c(C)c3)=C2C)CC1	-27.8%	5.5%	-20.7%	·	·	2.4%	·	·
CCOC(=O)C1=C(C)N=c2s/c(=C/c3cccc([N+](=O)[O-])c3O)c(=O)n2C1c1ccc(OC)cc1OC (centres undefined)	?	0.6%	-7.0%	-55.4*	50.1µM*	?	75.2*	75.7*
CCC1CCc2nc3ccc(Cl)cc3c(-c3ccccc3F)c2C1 (centres undefined)	9.1%	·	·	·	·	·	·	·
O=C(CSc1nc2ccccc2n1CCc1ccccc1)c1ccc(O)c(O)c1	25.1µM*	0.501µM*	?	-88.7*	3.16µM*	2.82µM*	2.99*	3.01*	PGK validate=1.46µM*
CCOc1ccc2nc(COc3cc(C)cc(C)c3)[nH]c2c1	30.4%	·	·	·	·	·	·	·
CN(CCOC(=O)c1ccc(F)cc1)C(C)(C)C	7.6%	·	·	·	·	·	·	·
Cc1noc(-c2ccc3c(c2)OCO3)c1C(=O)NCCSCc1ccco1	5.6%	·	·	·	·	·	·	·
OCCN1CCN(c2nc(NCc3ccco3)c3ccccc3n2)CC1	?	?	-1.8%	-3.2	2.7%	8.0%	·	·
NC(=O)c1ccc(NC(=O)COC(=O)/C=C/c2ccc(Br)o2)cc1	-26.1%	·	35.5µM*	-57.8*	2.82µM*	22.4µM*	42.3*	67.5*	PGK validate=8.19µM*;Pol kappa inh-2=?
O=C(O)C(c1ccccc1)N1C(=O)/C(=C\c2ccc(O)c(O)c2)SC1=S (centres undefined)	?	3.98µM*	7.08µM*	?	3.16µM*	?	15*	4.78*	Pol kappa inh-2=2.67*
O=C(O)Cc1c[nH]c2cccc(O)c12	?	17.8µM*	22.4µM*	?	8.91µM*	?	18.9*	7.57*
COC(=O)c1ccc(COc2ccccc2/C=C/C(=O)c2ccc(OCC(=O)O)cc2)cc1	-13.8%	50.1µM*	-8.3%	2.7	22.4µM*	?	47.4*	47.8*
CCN(CCCNc1cc2c(c(N)c1S(=O)(=O)O)C(=O)c1ccccc1C2=O)c1ccccc1	?	·	·	-55.8*	25.1µM*	·	67*	75.7*	Pol kappa inh-2=?
Cc1cc(C)c(S(=O)(=O)/N=C2/C=C(Sc3ncn[nH]3)C(=O)c3ccccc32)cc1C	?	79.4µM*	?	-80.0*	12.6µM*	1µM*	16.8*	23.9*
O=C(O)c1cccc(NC(=S)N/N=C/c2ccccc2OCc2cccc(Br)c2)c1	28.2µM*	-19.0%	-11.4%	?	20µM*	?	?	47.8*
COc1ccccc1-c1nc(-c2cccc(NC(=O)Nc3ccc(F)cc3)c2)no1	1.3%	·	·	·	·	·	·	·
COc1cc2c(oc(=O)c3cc(C)cc(OC)c32)c2c(C3OC(C)C(O)C(C)(O)C3O)ccc(O)c12 (centres undefined)	-8.1%	·	39.8µM*	-1.0	3.98µM*	14.1µM*	29.9*	21.3*
SMILES	ALOX12 inh	Pol beta inh	Pol kappa inh-1	PI5P4Ka inh	Pol eta inh-1	Pol iota inh	Pol iota confirm	Pol eta inh-2	others
CNC(=O)c1nn(CN2CCN(Cc3cc(C)ccc3OC)CC2)c(=O)c2ccccc12	54.3%	·	·	·	·	·	·	·
COc1ccc(C2Nc3ccccc3C(=O)N2Cc2ccco2)cc1COc1ccc(N)cc1 (centres undefined)	·	·	·	·	·	·	75.2*	84.9*
O=C1CCCC2=C1C(c1ccc(O)c(O)c1)c1c(ccc3ncccc13)N2 (centres undefined)	?	6.31µM*	?	?	25.1µM*	?	67*	?
COc1ccc2nc(-n3ncc4c3NC(=O)CC4c3ccc(O)c(OC)c3)sc2c1 (centres undefined)	3.4%	·	·	·	·	·	·	·
Cc1ccc(CN(C)C(=O)Cc2c[nH]c3ccccc23)cc1	5.0%	·	·	·	·	·	·	·
CCc1ccc(/C(C)=N/NC(=O)CNC(=O)/C=C/c2ccco2)cc1	·	·	31.6µM*	-84.3*	8.91µM*	5.01µM*	15*	21.3*	PGK validate=3.26µM*
O=C(O)CCCN1C(=O)/C(=C/c2cn(-c3ccccc3)nc2-c2cccs2)SC1=S	?	22.4µM*	?	3.1	28.2µM*	35.5µM*	42.3*	75.7*
